# Source: PubChem
# An excerpt weighted towards active compounds, which were near 2.3% of everything screened.
# M1 ag parental: nonselective activator or artifact in parental CHO-K1 cells; 360,000 tested, 0.48% active; activation, % at 3 µM; Fluo-8 calcium fluorescence; scaled to maximal ATP response, vehicle zero; in the data active = activation above about 15%;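 also: untransfected CHO-K1 host cells lacking M1 receptor as counterscreen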
# M1 PAM: positive allosteric modulators of human M1 muscarinic receptor; 360,000 tested, 0.088% active; CHO-K1 hM1, Fluo-8 calcium fluorescence, ACh EC20; 0% = ACh EC20, 100% = maximal ACh; activation, % at 3 µM; in the data active = activation above about 19%, passing the limit was not always enough
# Target sequence (P11229 whole entry, looked up): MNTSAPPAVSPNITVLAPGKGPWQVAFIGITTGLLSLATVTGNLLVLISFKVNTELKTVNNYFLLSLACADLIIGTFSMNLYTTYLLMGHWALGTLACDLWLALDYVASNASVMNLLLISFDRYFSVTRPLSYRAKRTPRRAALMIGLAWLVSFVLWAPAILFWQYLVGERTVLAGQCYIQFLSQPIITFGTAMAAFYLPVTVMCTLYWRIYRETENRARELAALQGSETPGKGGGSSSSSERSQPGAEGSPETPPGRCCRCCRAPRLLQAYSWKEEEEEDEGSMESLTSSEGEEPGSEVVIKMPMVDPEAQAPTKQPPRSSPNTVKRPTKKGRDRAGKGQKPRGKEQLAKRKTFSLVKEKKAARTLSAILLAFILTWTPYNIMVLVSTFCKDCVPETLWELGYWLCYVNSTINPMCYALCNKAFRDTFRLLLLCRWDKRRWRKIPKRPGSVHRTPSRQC
# CHRM1 agonist: agonists of human M1 muscarinic receptor. CHO-K1 hM1, Fluo-8 calcium fluorescence, agonist mode; 0% DMSO, 100% acetylcholine EC100. activation, % at 3 µM. 360,000 tested, 0.33% active;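 active = activation above the run's mean compound activation plus 3 SD, cut at about 16% in these data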;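 also: peak over basal fluorescence ratio within a 140 s kinetic read after compound addition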
# CHO-K1 Ca PAM: nonselective activator or artifact in parental CHO-K1 calcium assay; ATP EC20, Fluo-8 calcium fluorescence; 0% at ATP EC20, 100% at ATP max; activation, % at 3 µM; 360,000 tested, 0.02% active; AID 602247;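 active = activation above the run cutoff, the mean activation of all test compounds plus 3 SD, cut at about 40% in these data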;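 also: peak over basal fluorescence ratio in a 140 s read after ATP addition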
# M1 antag: human CHRM1 antagonism | inhibition, % at 3 µM | CHO-K1 hM1, Fluo-8 calcium fluorescence, ACh EC80 antagonist | 360,000 tested, 1.3% active | AID 588852;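 active = percent inhibition above its own plate's cutoff, namely the mean of that plate's compound wells plus 3 SD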;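 also: peak over basal fluorescence ratio during 140 s after agonist addition; 0% = ACh EC80 plus DMSO and 100% = DMSO alone without agonist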
# CHO-K1 Ca antag: nonselective inhibitor or artifact in parental CHO-K1 cells | inhibition, % at 3 µM | ATP-induced calcium, Fluo-8 fluorescence | 360,000 tested, 0.6% active;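 active = inhibition above a per-plate cutoff, the plate's mean sample inhibition plus 3 SD, cut at about 24% in these data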;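 also: 0% = DMSO plus EC80 ATP and 100% = DMSO alone without ATP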
# Active calls of the source: *.
SMILES,M1 ag parental,M1 PAM,CHRM1 agonist,CHO-K1 Ca PAM,M1 antag,CHO-K1 Ca antag
O=C(O)CCC(=O)N1CCc2cc(S(=O)(=O)NCCc3ccc(Cl)cc3)ccc21,2,14,0,12,-21,-15
COc1ccc(-c2csc(NC(C)=O)n2)cc1OC,0,5,-4,12,-13,-6
c1csc(CNc2nc(NCC3CCCCC3)c3sccc3n2)c1,14,-14,7,14,24,23
O=C(O)c1cccc(N2C(=O)c3cccc4c(Cl)ccc(c34)C2=O)c1,0,0,-7,-11,0,6
Cc1cccc(NC(=S)NCc2ccco2)n1,17*,11,5,11,-8,2
C#Cc1cccc(Nc2nc(NCc3ccccc3OC)nc3ccsc23)c1,10,-18,-3,-3,35*,11
Cc1ccc(NS(=O)(=O)c2ccc(-n3cccn3)cc2)cc1C,8,-17,-1,6,28*,-11
CCN1CCN(C(=O)c2ccc(Cl)c(S(=O)(=O)N3CCCCC3)c2)CC1,1,-6,-6,2,-5,5
COc1ccc(Cl)cc1Cn1c(C)c(C(=O)NCc2cccc(C(F)(F)F)c2)sc1=O,0,4,-6,2,-17,24*
CCc1ccc(N=Nc2ccc(O)c3[nH]cnc23)cc1,13,-15,14,-15,40*,18
COc1ccc(C(=O)Nc2cccc(-c3csc(C)n3)c2)cc1S(=O)(=O)N1CCCC1,8,-14,-3,-10,36*,2
CCOC(=O)c1cncc(O)c1,2,1,-3,2,-4,-5
OC[C@H]1O[C@@H](c2nc3ccc(-c4nc(-c5ccc(Br)cc5)no4)cc3[nH]2)C[C@@H]1O,1,23,16*,12,-14,-14
CCc1occc(=O)c1Oc1cc(NN2CCCCC2)c([N+](=O)[O-])cc1[N+](=O)[O-],-1,-16,-10,26,-4,-17
Cc1csc2c(N3CCN(C(=S)Nc4ccc(C(F)(F)F)cc4)CC3)ncnc12,5,-4,4,-27,22,28*
O=C(O)c1cc(NC(=O)c2ccc3c(c2)C(=O)N(Cc2cccnc2)C3=O)cc(C(=O)O)c1,1,12,-1,9,-16,-12
O=C(N/C(=C\c1cccc([N+](=O)[O-])c1)C(=O)N(CCO)CCO)c1ccco1,0,22,2,-3,-5,2
CC1CCCC(C)N1C(=O)COC(=O)c1cc(F)c(F)cc1Cl (stereo unspecified),-1,-9,-8,-9,28*,18
COc1ccc(Cl)cc1C(=O)CSc1nnnn1C1CCCCC1,0,-16,-3,5,27*,-1
CCc1ccc2oc(C(=O)Nc3nonc3CC)c(C)c2c1,0,-1,-4,0,-12,-9
CC(OC(=O)C1CCN(S(=O)(=O)c2ccc3c(c2)OCCO3)CC1)C(=O)NC1(C#N)CCCCC1 (stereo unspecified),3,10,-6,28,-9,-14
CCCOc1ccc(Br)cc1CSC(=N)N,36*,-16,-3,0,26*,21
O=C(Nc1nc2c(F)cc(F)cc2s1)C1CC1,2,-5,-4,-5,8,31*
CN(C)c1cc(-c2ccc(Cl)c(Cl)c2)oc(=O)c1Cl,1,-5,-1,-17,10,-3
CCC(=O)Nc1ccc2c(c1)nc1n2CCSC1,0,0,-3,-7,9,24*
Cc1ccccc1NC(=O)Cc1nnc(SCC(=O)NC2=NCCS2)n1C,1,4,4,-20,1,-3
O=c1oc2c3c4c(cc2c(C(F)(F)F)c1CCN1CCOCC1)CCCN4CCC3,26*,-3,25*,12,15,4
COc1ccc(-n2nnc3c(=O)n(CC(=O)N4CCCc5ccccc54)cnc32)cc1,0,-2,-1,3,1,12
OCC1(Cc2ccccc2)CCN(Cc2ccc(-c3ccco3)cc2)CC1,2,-6,-1,23,20,-14
